± gives the standard deviation of the averaged measurements. The full ranking holds about 33,000 sequences; the median of “E-score (dimensionless, -0.5 to 0.5)” is about -0.046, and the highest 2% start at about 0.36. Shown is part of a subset that was picked to be rich in the highest values.
system: T1, SpTbr T-box DNA-binding domain (GST fusion); test: PBM E-score of 8-mer (E-score (dimensionless, -0.5 to 0.5)); Tbr is Tbrain of the sea star Patiria miniata (Pm) or the sea urchin Strongylocentrotus purpuratus (Sp); higher = stronger binding preference; details: the construct has about 5 more residues each side
T1 sequence: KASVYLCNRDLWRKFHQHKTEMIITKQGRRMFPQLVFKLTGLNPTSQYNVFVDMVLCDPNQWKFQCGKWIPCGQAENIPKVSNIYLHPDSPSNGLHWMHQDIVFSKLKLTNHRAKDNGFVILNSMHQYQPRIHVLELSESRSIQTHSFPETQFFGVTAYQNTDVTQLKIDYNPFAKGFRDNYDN
In short: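 Using the Universal PBM Analysis Suite, every ungapped 8-mer received an enrichment E-score averaged over duplicate arrays. Probe intensities came from double-stranded Universal Agilent oligonucleotide arrays incubated with 200 nM GST-fused Tbr T-box DNA-binding domain in PBS (pH 7.5). That protein was expressed in BL21 E. coli at 20 °C and purified by glutathione affinity chromatography.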

| Sequence | PBM E-score of 8-mer |
| --- | --- |
| AACTAATG | -0.0496 ± 0.012 |
| GCCACGAA | 0.00399 ± 0.009 |
| AAATCGTT | -0.0755 ± 0.038 |
| AAGCGCGG | 0.136 ± 0.063 |
| AAACGTGG | 0.144 ± 0.0096 |
| ACTGACTC | 0.0022 ± 0.0015 |
| AGGTGTGC | 0.445 ± 0.014 |
| CACCTTGG | 0.45 ± 0.005 |
| ATATGTGA | 0.242 ± 0.055 |
| CACAAGTC | 0.166 ± 0.039 |
| TCAACAAA | -0.0651 ± 0.048 |
| CGAGGTTA | 0.0218 ± 0.011 |
| AGGAAACT | -0.0834 ± 0.015 |
| GTGTGACA | 0.457 ± 0.0047 |
| CTCGCGAG | 0.284 ± 0.03 |
| CCGAAATC | -0.048 ± 0.0049 |
| CACGCAGA | 0.0713 ± 0.028 |
| GCATGCTA | 0.00793 ± 0.094 |
| GAAGTAAA | -0.281 ± 0.027 |
| GTGTTAGA | 0.384 ± 0.0066 |
| ATCGGCTG | 0.0647 ± 0.039 |
| AACTCACA | 0.2436 ± 0.00066 |

| Sequence | PBM E-score of 8-mer |
| --- | --- |
| ACCCGAAC | -0.0199 ± 0.021 |
| AAGGGTGA | 0.136 ± 0.04 |
| TAGTGCCA | 0.195 ± 0.009 |
| CCACACCA | 0.314 ± 0.057 |
| ACCTTAGA | 0.0853 ± 0.026 |
| ACTCGCGA | 0.3822 ± 0.0018 |
| TGCGTTAA | 0.208 ± 0.026 |
| TACCACGA | -0.00786 ± 0.00088 |
| GCTTCGCA | 0.358 ± 0.017 |
| CCAGCACC | 0.216 ± 0.04 |
| TAGACCCA | -0.101 ± 0.067 |
| ACTGTGAC | 0.237 ± 0.023 |
| ACACTTCT | 0.383 ± 0.035 |
| AGTGTTCC | 0.0182 ± 0.013 |
| GGCGACAC | 0.381 ± 0.0043 |
| AACACCTG | 0.463 ± 0.0057 |
| CGTGACGA | 0.311 ± 0.029 |
| ACGGCGTG | 0.232 ± 0.0069 |
| GCGGTGTA | -0.122 ± 0.012 |
| CTTCTCAC | 0.401 ± 0.011 |
| GCTGACAA | 0.227 ± 0.031 |
| ATATAGGC | -0.0504 ± 0.058 |

| Sequence | PBM E-score of 8-mer |
| --- | --- |
| CTGCCAAC | 0.0901 ± 0.035 |
| GCGCGATA | 0.288 ± 0.014 |
| CACCTAAA | 0.3188 ± 0.00098 |
| GCGCGAGA | 0.3663 ± 0.0029 |
| AAACAGAT | -0.136 ± 0.01 |
| CAACACTA | 0.264 ± 0.025 |
| GCCGTTTA | 0.0646 ± 0.08 |
| GTGCGACA | 0.398 ± 0.012 |
| AGTGACAG | 0.3301 ± 0.0022 |
| GATTTTGA | -0.0555 ± 0.0057 |
| GTGAGAAA | 0.441 ± 0.016 |
| GGGTGGCA | 0.288 ± 0.014 |
| CACCCCTA | 0.212 ± 0.022 |
| ACATATCC | -0.0962 ± 0.058 |
| AGGTTTAA | -0.0723 ± 0.017 |
| CCCATCAC | 0.189 ± 0.031 |
| AACTCTGC | 0.164 ± 0.011 |
| GGTCACAA | 0.2073 ± 0.00096 |
| CGTGTTAA | 0.409 ± 0.0099 |
| CCCAGAGG | -0.127 ± 0.05 |
| AGCCTCAC | 0.178 ± 0.015 |
| AAGGTCAC | 0.164 ± 0.036 |

| Sequence | PBM E-score of 8-mer |
| --- | --- |
| AAGTGCTA | 0.419 ± 0.014 |
| AACACCAG | 0.317 ± 0.028 |
| ACCACCTG | 0.224 ± 0.037 |
| GCGCGTGA | 0.344 ± 0.033 |
| GGCACCCC | 0.22 ± 0.003 |
| GCAGCGCC | 0.189 ± 0.062 |
| CTGGTGCC | 0.141 ± 0.076 |
| CAATTGAG | -0.2 ± 0.036 |
| GACTGTGC | -0.124 ± 0.033 |
| ATATAGTC | -0.0444 ± 0.027 |
| CTTACGCA | 0.0993 ± 0.0077 |
| CTGCGATA | 0.0968 ± 0.04 |
| CACTCAGG | -0.0871 ± 0.041 |
| AAGAAGTA | -0.119 ± 0.082 |
| AACTGTTG | 0.241 ± 0.017 |
| GGGGTGTA | 0.167 ± 0.062 |
| AGAAGACT | -0.285 ± 0.046 |
| ACGTGTTC | 0.1884 ± 0.00041 |
| CGTGTAAA | 0.296 ± 0.027 |
| ACCACCCT | 0.0155 ± 0.074 |
| AAATGTGG | 0.114 ± 0.01 |
| TAACTACA | 0.0924 ± 0.085 |

| Sequence | PBM E-score of 8-mer |
| --- | --- |
| ACACCTCC | 0.4854 ± 0.0043 |
| ATCGTCAA | 0.158 ± 0.0046 |
| ACTTAATG | -0.1 ± 0.055 |
| TGCGTGAA | 0.3936 ± 0.0023 |
| CTCCACAG | -0.0194 ± 0.034 |
| GGATGACC | 0.103 ± 0.0083 |
| AGACGTAC | -0.0414 ± 0.071 |
| GTGCCAAC | 0.4114 ± 0.0035 |
| GAGTTTGA | 0.00341 ± 0.029 |
| TGAGAGAA | 0.0644 ± 0.036 |
| CTGAAGCA | -0.141 ± 0.0054 |
| ACACATCA | 0.339 ± 0.0072 |
| GTCACCGA | 0.0907 ± 0.0094 |
| CATTGTCG | 0.038 ± 0.0095 |
| CTAGGTTA | -0.16 ± 0.08 |
| CTTGTGAA | 0.353 ± 0.034 |
| TCAGGCAA | -0.143 ± 0.02 |
| ACGAGTAT | -0.0491 ± 0.014 |
| AGCAGAGA | -0.259 ± 0.039 |
| GGTGTGTA | 0.356 ± 0.008 |
| GACAGTGC | 0.152 ± 0.025 |
| CGCGCTAA | 0.338 ± 0.0063 |

— the supplement of paper PMC4166925
